Measured values as given in PubChem BioAssay.
Active and inactive are the calls of the source.

Assays:
Albumin (Bos taurus) = Albumin (Bos taurus) (UniProt P02769); assay: compounds binding labelled BSA control protein – biochemical, small-molecule microarray, Alexa647 label, 635/667 nm fluorescence, artefact control for SMM control protein annotation, profiling panel (AID 1118); settings: BSA-A647 binding, fluorescence 635 nm, higher = more signal;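 further: score merges 667 nm emission intensity and signal-to-noise per printed compound spot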
Chain of Albumin (Bos taurus) (P02769 whole entry, looked up): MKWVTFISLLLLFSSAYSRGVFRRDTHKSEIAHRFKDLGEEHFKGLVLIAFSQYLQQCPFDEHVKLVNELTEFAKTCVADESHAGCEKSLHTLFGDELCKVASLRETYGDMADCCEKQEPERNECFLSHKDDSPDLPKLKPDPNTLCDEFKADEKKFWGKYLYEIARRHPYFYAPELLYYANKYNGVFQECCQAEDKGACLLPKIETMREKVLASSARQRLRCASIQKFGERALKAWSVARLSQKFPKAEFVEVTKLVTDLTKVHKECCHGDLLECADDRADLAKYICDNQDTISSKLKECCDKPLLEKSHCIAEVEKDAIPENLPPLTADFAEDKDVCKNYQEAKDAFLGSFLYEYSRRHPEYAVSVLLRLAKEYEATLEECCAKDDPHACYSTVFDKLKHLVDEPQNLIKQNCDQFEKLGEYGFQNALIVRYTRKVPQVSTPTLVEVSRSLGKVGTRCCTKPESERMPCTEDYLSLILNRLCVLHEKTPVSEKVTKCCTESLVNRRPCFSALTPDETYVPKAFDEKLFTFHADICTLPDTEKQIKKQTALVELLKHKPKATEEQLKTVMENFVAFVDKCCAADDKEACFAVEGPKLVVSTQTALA

[1] = probe aXIP binding to arrayed compounds – biochemical, NeuroSMM set, 635/667 nm fluorescence, primary screen (AID 1119); settings: small-molecule microarray, higher = more signal, called active from +8 up or from −8 down;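 further: probe is the protein aXip251-270 applied at 1 µg/mL to compound-printed slides; binding of probe to printed compounds measured as 667 nm fluorescence plus signal to noise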
[2] = probe aNOTCH3 binding on compound microarray – biochemical, small-molecule microarray, 635/667 nm fluorescence, primary screen (AID 1120); settings: higher = more signal;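 further: probe is a biotin-tagged antibody raised against NOTCH3 rather than NOTCH3 protein; score merges spot fluorescence near 667 nm with spot signal to noise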
[3] = probe aNOTCH2 binding on compound microarray – biochemical, small-molecule microarray, 635/667 nm fluorescence, primary screen (AID 1121); settings: higher = more signal;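 further: score merges feature fluorescence read at 667 nm with its signal to noise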
[4] = molecular target: Carbonic anhydrase 2 (Homo sapiens) (UniProt P00918); assay: compounds binding carbonic anhydrase 2 – biochemical, small-molecule microarray, Alexa647-labelled CAII, profiling panel (AID 1122); settings: CAII-A647 binding fluorescence, higher = more signal
[5] = COS7 lysate on small-molecule microarray, probe aHis, 635 nm (AID 1123); settings: COS7 cell lysate, fluorescence, higher = more signal;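 further: z-score combines 667nm fluorescence intensity with signal-to-noise per printed compound spot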
[6] = probe aLAP1 signal on lysate-treated microarray – cell lysate, small-molecule microarray, COS7 lysate, primary screen (AID 1124); settings: probe aLAP1, fluorescence, higher = more signal;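 further: lysate comes from COS7 cells expressing LAP1 and is applied at 0.3 µg/mL; score merges spot fluorescence near 667 nm with signal-to-noise over triplicate slides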
Sam68 (KHDRBS1) = assay: compounds binding KHDRBS1 protein – biochemical, small-molecule microarray, 635 nm fluorescence, primary screen (AID 1125); settings: higher = more signal;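 further: score merges 667 nm channel intensity with signal to noise over triplicate slides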
[7] = tested on: Chordin-like protein 2 (CHRDL2); assay: compounds binding chordin-like 2 – biochemical, small-molecule microarray, 635 nm fluorescence, primary screen (AID 1126); settings: fluorescence 635 nm, higher = more signal;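 further: printed compound slides probed with Chrdl2 protein at 4 µg/mL for 1 h at 4 C; score merges 667 nm emission intensity with signal to noise over three replicate slides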
[8] = molecular target: Concanavalin-A (Canavalia ensiformis) (UniProt P02866); assay: compounds binding concanavalin A lectin – biochemical, small-molecule microarray, Alexa647 label, 635 nm, artefact control for SMM control protein annotation, primary screen (AID 1127); settings: ConA-A647 binding fluorescence, higher = more signal;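 further: z combines 667 nm emission intensity with signal-to-noise across three replicate slides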
Chain of Concanavalin-A (Canavalia ensiformis) (P02866 whole entry, looked up): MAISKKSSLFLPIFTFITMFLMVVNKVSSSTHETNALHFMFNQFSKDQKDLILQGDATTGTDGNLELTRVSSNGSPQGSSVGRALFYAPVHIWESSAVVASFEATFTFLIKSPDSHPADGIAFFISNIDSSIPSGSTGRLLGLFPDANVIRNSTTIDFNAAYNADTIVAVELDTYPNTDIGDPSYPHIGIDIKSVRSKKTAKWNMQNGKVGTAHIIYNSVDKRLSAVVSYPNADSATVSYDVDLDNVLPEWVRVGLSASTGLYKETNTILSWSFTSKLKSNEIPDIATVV

[9] = compounds binding Alexa647 anti-His antibody – biochemical, small-molecule microarray, 635 nm fluorescence, artefact control for SMM control protein annotation, primary screen (AID 1128); settings: higher = more signal;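 further: score merges feature fluorescence with signal-to-noise for each printed compound spot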
[10] = tested on: Human papillomavirus type 1a E7 protein (residues 1-88); assay: HPV1a E7 small-molecule binders, primary screen, biochemical, small-molecule microarray, residues 1-88, 635 nm (AID 1129); settings: small-molecule microarray binding, fluorescence 635 nm; higher = more signal
[11] = molecular target: Focal adhesion kinase 1 (Homo sapiens) (UniProt Q05397); assay: PTK2 protein binding on printed compound slides – biochemical, small-molecule microarray, 635/667 nm fluorescence, BSA, DTT, primary screen (AID 1130); settings: 635 nm fluorescence, higher = more signal;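 further: composite of spot emission at 667 nm and signal to noise over triplicate slides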
Chain of Focal adhesion kinase 1 (Homo sapiens) (Q05397 whole entry, looked up): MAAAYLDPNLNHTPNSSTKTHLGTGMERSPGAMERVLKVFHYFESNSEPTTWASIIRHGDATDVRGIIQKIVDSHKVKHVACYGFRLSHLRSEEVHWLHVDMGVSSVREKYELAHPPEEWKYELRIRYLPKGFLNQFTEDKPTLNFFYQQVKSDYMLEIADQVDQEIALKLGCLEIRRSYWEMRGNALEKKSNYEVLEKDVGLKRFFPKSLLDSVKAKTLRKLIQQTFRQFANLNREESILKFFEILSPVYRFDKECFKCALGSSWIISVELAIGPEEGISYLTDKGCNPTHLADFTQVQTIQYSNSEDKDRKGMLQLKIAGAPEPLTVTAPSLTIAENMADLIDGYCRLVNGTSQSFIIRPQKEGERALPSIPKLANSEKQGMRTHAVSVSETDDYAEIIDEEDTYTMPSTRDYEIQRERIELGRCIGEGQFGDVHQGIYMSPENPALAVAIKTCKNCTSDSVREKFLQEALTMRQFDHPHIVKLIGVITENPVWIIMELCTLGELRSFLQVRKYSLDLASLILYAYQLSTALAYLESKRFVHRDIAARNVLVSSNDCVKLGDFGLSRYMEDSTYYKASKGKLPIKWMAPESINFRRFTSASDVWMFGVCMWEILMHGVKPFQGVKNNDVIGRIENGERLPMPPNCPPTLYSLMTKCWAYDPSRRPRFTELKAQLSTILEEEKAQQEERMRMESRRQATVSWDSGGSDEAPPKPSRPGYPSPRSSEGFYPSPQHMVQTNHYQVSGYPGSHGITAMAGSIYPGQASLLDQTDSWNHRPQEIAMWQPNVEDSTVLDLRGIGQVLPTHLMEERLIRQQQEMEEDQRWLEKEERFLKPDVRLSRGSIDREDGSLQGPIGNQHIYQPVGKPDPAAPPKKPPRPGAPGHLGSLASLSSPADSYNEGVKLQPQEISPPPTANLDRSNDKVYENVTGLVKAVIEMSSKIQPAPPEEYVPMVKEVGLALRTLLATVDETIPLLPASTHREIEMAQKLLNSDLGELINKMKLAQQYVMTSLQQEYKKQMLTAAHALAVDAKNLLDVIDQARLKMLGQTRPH

[12] = tested on: Fibrinogen (Alexa647-labelled); assay: Alexa647-fibrinogen binding to printed small molecules – biochemical, small-molecule microarray, 635/667 nm fluorescence, artefact control for SMM control-protein annotation, profiling panel (AID 1131); settings: fibrinogen-A647 binding fluorescence, higher = more signal;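 further: z-score merges 667 nm fluorescence with per-spot signal-to-noise over triplicate slides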
[13] = molecular target: Follistatin (Homo sapiens) (UniProt P19883); assay: FST protein binding to printed compounds – biochemical, small-molecule microarray, 635/667 nm fluorescence, primary screen (AID 1132); settings: 635 nm fluorescence, higher = more signal
Chain of Follistatin (Homo sapiens) (P19883 whole entry, looked up): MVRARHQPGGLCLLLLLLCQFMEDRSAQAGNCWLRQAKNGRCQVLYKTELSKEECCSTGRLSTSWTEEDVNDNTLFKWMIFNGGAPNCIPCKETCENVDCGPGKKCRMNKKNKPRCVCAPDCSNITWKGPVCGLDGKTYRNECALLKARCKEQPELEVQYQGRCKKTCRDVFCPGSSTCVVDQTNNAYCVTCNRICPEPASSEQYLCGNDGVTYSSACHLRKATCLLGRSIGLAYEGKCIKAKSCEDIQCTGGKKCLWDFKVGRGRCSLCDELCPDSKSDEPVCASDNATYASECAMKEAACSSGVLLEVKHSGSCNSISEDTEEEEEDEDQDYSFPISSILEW

[14] = molecular target: Fibroblast growth factor 2 (Homo sapiens) (UniProt P09038); assay: basic fibroblast growth factor binding to printed compounds – biochemical, small-molecule microarray, 635/667 nm fluorescence, primary screen (AID 1133); settings: FGF2, fluorescence 635/667, higher = more signal
Chain of Fibroblast growth factor 2 (Homo sapiens) (P09038 whole entry, looked up): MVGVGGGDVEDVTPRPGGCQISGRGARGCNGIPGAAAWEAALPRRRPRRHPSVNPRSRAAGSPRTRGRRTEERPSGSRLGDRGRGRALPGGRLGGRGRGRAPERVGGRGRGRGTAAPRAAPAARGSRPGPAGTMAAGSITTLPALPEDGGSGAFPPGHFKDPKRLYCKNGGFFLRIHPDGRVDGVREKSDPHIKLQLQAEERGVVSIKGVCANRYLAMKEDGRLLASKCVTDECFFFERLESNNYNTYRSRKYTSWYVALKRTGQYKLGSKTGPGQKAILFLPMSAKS

[15] = JC-1 mitochondrial potential readout, lung cancer cells – cell-based, A549, JC-1 fluorescence, basal, 24 h, 100 nL, profiling panel (AID 1138); settings: higher = more signal;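 further: A549 lung adenocarcinoma cells under basal conditions with no added stimulus; test concentration not given here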
Lefty1 = Lefty1 protein binding to printed compounds – biochemical, small-molecule microarray, 635/667 nm fluorescence, primary screen (AID 1139); settings: fluorescence 635/667, higher = more signal
[16] = tested on: wheat germ agglutinin (Triticum aestivum), Alexa647-labelled; assay: Alexa647-WGA lectin binding to printed small molecules – biochemical, small-molecule microarray, 635/667 nm fluorescence, artefact control for SMM control-protein annotation, profiling panel (AID 1140); settings: WGA-A647 binding, 635 nm fluorescence, higher = more signal;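 further: score merges 667 nm feature emission with signal to noise over triplicate slides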
[17] = molecular target: Luciferin 4-monooxygenase (Photinus pyralis) (UniProt P08659); assay: inhibition of purified Photinus pyralis luciferase – biochemical, luminescence, purified enzyme, 2006 set, primary screen (AID 1141); settings: purified firefly luciferase, SteadyGlo luminescence, 30 min; higher = more signal, called active from +8 up or from −8 down;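 further: cell-free assay with purified firefly luciferase at 100 ng per well in PBS; test concentration not given here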
Chain of Luciferin 4-monooxygenase (Photinus pyralis) (P08659 whole entry, looked up): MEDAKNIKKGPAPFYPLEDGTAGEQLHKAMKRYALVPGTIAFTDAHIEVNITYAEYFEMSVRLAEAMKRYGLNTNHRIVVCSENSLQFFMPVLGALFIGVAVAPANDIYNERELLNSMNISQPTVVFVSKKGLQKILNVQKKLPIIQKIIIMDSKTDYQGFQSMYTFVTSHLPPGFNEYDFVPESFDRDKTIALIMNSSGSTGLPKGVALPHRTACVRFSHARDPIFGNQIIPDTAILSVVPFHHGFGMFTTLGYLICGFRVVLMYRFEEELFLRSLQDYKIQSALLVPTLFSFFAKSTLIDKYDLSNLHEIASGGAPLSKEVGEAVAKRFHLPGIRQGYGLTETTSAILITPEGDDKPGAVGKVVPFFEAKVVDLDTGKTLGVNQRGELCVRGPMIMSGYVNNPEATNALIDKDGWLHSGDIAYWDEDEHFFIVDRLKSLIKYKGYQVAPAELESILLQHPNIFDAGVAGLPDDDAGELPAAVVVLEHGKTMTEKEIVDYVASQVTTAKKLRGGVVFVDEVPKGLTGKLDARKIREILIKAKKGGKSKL

Compound	composite z-score (Albumin (Bos taurus))	composite Z-score [1]	composite z-score [2]	composite z-score [3]	composite z-score [4]	composite z-score [5]	composite z-score [6]	composite z-score (Sam68 (KHDRBS1))	composite z-score [7]	composite z-score [8]	composite z-score [9]	composite z-score [10]	composite z-score [11]	composite z-score [12]	composite z-score [13]	composite z-score [14]	z-score [15]	composite z-score (Lefty1)	composite z-score [16]	z-score [17]
COc1ccc(C(=O)Nc2ccc(CN3C(=O)[C@@]4(O[C@@H](CC(=O)N5CCC[C@H]5CO)[C@H]([Si](C)(C)c5ccc(OC)cc5)[C@H]4C)c4ccccc43)cc2)cc1	0.042	0.277 (inactive)	-0.0219	-0.0389	0.51	1.78	0.045	1.31	0.989	1.08	-0.271	1.2	1.02	0.655	1.33	1.68	3.25	1.21	0.763	-2.38 (inactive)
N#Cc1ccc(NN2C(C(O)c3c(F)cccc3Cl)C=CC3C(=O)N(c4ccccc4)C(=O)C32)cc1 (stereo not given)	1.09	0.238 (inactive)	-0.095	0.0563	0.396	3.25	1.55	1.29	-0.768	1.13	2.29	1.21	0.377	0.973	1.23	0.407	-0.36	-0.0219	0.997	-0.671 (inactive)
CCN(CC)c1ccc(N2CC=CC34O[C@@H]5/C=C\CCCOC(=O)C5[C@H]3C(=O)N(CCO)[C@@H]4C2=O)cc1 (stereo not given in full)	-0.633	0.858 (inactive)	-0.299	-0.14	0.78	0.534	0.485	-0.526	-1.39	-0.362	0.449	-0.57	-0.724	-0.837	-0.654	-1.03	-0.73	-0.2	-0.875	-0.312 (inactive)
COc1ccc(C(O)C2C=CC3C(=O)N(C)C(=O)C3N2N2CCCCC2)c2ccccc12 (stereo not given)	0.9	0.476 (inactive)	0.432	-0.0351	0.448	2.89	-0.32	1.31	-0.147	1.21	1.4	1.26	0.921	1	0.829	-0.372	-0.364	0.174	1.27	-0.129 (inactive)
CN1C(=O)C2C=CC(C(O)c3cc(C(F)(F)F)cc(C(F)(F)F)c3)N(N3CCCCC3)C2C1=O (stereo not given)	0.712	2.11 (inactive)	0.0488	-0.0467	0.551	1.79	-0.33	1.08	-0.672	0.768	1.13	1.03	0.428	0.62	-0.165	-0.397	-0.0918	-0.4	0.615	-1.48 (inactive)
